Experimental data reported in PubChem BioAssay (EPA / NIEHS).
The source made the active and inactive calls. Rule for the calls: active = hit-call score of the fitted dose curve at least 0.9, where 1 is the maximum; inactive = score below 0.9.

Key:
Settings in all cases: mRNA level, 48 h; actives raise or lower the signal
[1] = read-out: Peroxisomal acyl-coenzyme A oxidase 1 (ACOX1) gene, ACOX1 (gene 51); experiment: LTEA_HepaRG_ACOX1: Life Technologies and Expression Analysis (LTEA) Assay for Peroxisomal acyl-coenzyme A oxidase 1 (ACOX1) gene using HepaRG (AID 2283467)
Method in brief: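 ACOX1 transcript levels were quantified by TaqMan qRT-PCR against three housekeeping genes after 48 h chemical exposure of differentiated human HepaRG cells. Exposure used eight half-log steps topping at 100 uM, 0.5% DMSO vehicle, in duplicate. Bidirectional curve fits were made relative to DMSO.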

[2] = read-out: Alkaline Phosphatase, Placental (ALPP) gene, ALPP (gene 250); experiment: LTEA_HepaRG_ALPP: Life Technologies and Expression Analysis (LTEA) Assay for Alkaline Phosphatase, Placental (ALPP) gene using HepaRG (AID 2283468);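 for AC50: differentiated human HepaRG liver cells in serum-free induction medium; ALPP transcript by TaqMan qRT-PCR normalized to ACTB GAPDH and POLR2A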
Method in brief: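 Using human liver HepaRG cells, chemicals are tested in duplicate over 48 h at half-log concentrations topping at 100 uM; phenobarbital 1 mM serves as induction control. ALPP mRNA change by qRT-PCR, bidirectional fit against vehicle.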

[3] = read-out: Bcl-2 (BAD) gene, BAD (gene 572); experiment: LTEA_HepaRG_BAD: Life Technologies and Expression Analysis (LTEA) Assay for Bcl-2 (BAD) gene using HepaRG (AID 2283469)
Method in brief: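 Read-out: qRT-PCR of BAD mRNA, normalized to three housekeeping genes. Human HepaRG cultures got 48 h chemical exposure in 0.5% DMSO, duplicate eight-point half-log series topping at 100 uM. Gain or loss of signal fitted versus DMSO vehicle.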

[4] = read-out: Bcl-2 (BAX) gene, BAX (gene 581); experiment: LTEA_HepaRG_BAX: Life Technologies and Expression Analysis (LTEA) Assay for Bcl-2 (BAX) gene using HepaRG (AID 2283470)
Method in brief: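 Human HepaRG cells treated in duplicate for 48 h across eight concentrations (max 100 uM, 0.5% DMSO); BAX expression measured by qRT-PCR.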

[5] = read-out: adenosine kinase (ADK) gene, ADK (gene 132); experiment: LTEA_HepaRG_ADK: Life Technologies and Expression Analysis (LTEA) Assay for adenosine kinase (ADK) gene using HepaRG (AID 2283471)
Method in brief: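 HepaRG (human liver), 48 h chemical exposure, 8-pt half-log series, top 100 uM, 0.5% DMSO vehicle. Readout: ADK mRNA by qRT-PCR vs housekeeping genes; bidirectional curve fit relative to DMSO baseline.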

[6] = read-out: Alpha-fetoprotein (AFP) gene, AFP (gene 174); experiment: LTEA_HepaRG_AFP: Life Technologies and Expression Analysis (LTEA) Assay for Alpha-fetoprotein (AFP) gene using HepaRG (AID 2283472);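 for AC50: AFP transcript by TaqMan qRT-PCR normalized to ACTB GAPDH and POLR2A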
Method in brief: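 Measures AFP mRNA change in HepaRG after 48 h chemical exposure (8 half-log concentrations, highest 100 uM, 0.5% DMSO). Fold change relative to DMSO, fitted in both directions.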

[7] = read-out: BCL2L11 (gene 10018); experiment: LTEA_HepaRG_BCL2L11: Life Technologies and Expression Analysis (LTEA) Assay for Bcl-2 (BCL2L11) gene using HepaRG (AID 2283473)
Method in brief: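 Human hepatic HepaRG cultures are treated 48 h with test chemicals (maximum 100 uM, 0.5% DMSO vehicle). Expression of BCL2L11 is measured by qRT-PCR against ACTB, GAPDH and POLR2A, with activity in either direction scored relative to vehicle.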

[8] = read-out: Apolipoprotein A-V (APOA5) gene, APOA5 (gene 116519); experiment: LTEA_HepaRG_APOA5: Life Technologies and Expression Analysis (LTEA) Assay for Apolipoprotein A-V (APOA5) gene using HepaRG (AID 2283474)
Method in brief: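 Concentration-response of APOA5 expression in HepaRG: eight half-log doses to 100 uM, 48 h, qRT-PCR normalized to ACTB/GAPDH/POLR2A, bidirectional fitting with 0.5% DMSO as baseline.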

[9] = read-out: Apoptosis regulator Bcl-2 (Homo sapiens) (UniProt P10415); experiment: LTEA_HepaRG_BCL2: Life Technologies and Expression Analysis (LTEA) Assay for Bcl-2 gene using HepaRG (AID 2283475);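 note: BCL2 transcript by TaqMan qRT-PCR normalised to ACTB GAPDH and POLR2A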
Method in brief: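 Each chemical was tested in duplicate on HepaRG cultures held in serum-free induction medium for 48 h, highest concentration 100 uM with half-log dilutions. Transcript levels came from multiplexed qRT-PCR, normalised to housekeeping genes; activity was scored in either direction relative to DMSO.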

[10] = read-out: Bcl-2 (BID) gene, BID (gene 637); experiment: LTEA_HepaRG_BID: Life Technologies and Expression Analysis (LTEA) Assay for Bcl-2 (BID) gene using HepaRG (AID 2283476)
Method in brief: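 Assay used HepaRG hepatic cells treated 48 h in serum-free medium with half-log dilutions from 100 uM. Endpoint: BID mRNA, qRT-PCR, normalized to ACTB/GAPDH/POLR2A.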

Measured: AC50

Sequence of Apoptosis regulator Bcl-2 (Homo sapiens) (P10415 whole entry, looked up): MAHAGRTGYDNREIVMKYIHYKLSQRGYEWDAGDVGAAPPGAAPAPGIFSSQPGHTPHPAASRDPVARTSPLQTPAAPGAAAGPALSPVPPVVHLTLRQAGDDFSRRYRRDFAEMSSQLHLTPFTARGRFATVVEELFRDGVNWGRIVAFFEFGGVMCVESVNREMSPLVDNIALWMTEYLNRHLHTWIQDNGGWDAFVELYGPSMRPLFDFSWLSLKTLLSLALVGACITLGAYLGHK

CCOP(=O)(SC(C)CC)N1CCSC1=O (stereo not drawn)
inactive: all assays above

Nc1nc(N)nc(NC2CC2)n1
inactive: all assays above

O=[N+]([O-])c1cc(C(F)(F)F)c(Cl)c([N+](=O)[O-])c1Nc1ncc(C(F)(F)F)cc1Cl
active: [1] 60.2 µM | [2] 9.95 µM | [5] 50 µM | [6] 23 µM | [7] 66.3 µM
inactive: [3] | [4] | [8] | [9] | [10]

CNC(=O)Oc1cccc2c1OC(C)(C)O2
inactive: all assays above

CC(C1CC1)C(O)(Cn1cncn1)c1ccc(Cl)cc1 (stereo not drawn)
active: [6] 20.5 µM
not listed: [2] | [10]
inactive: all other assays above

CNc1cnn(-c2cccc(C(F)(F)F)c2)c(=O)c1Cl
active: [6] 22 µM
inactive: all other assays above

Cc1nn(-c2cc(NS(C)(=O)=O)c(Cl)cc2Cl)c(=O)n1C(F)F
inactive: all assays above

CCC(CC)Nc1c([N+](=O)[O-])cc(C)c(C)c1[N+](=O)[O-]
active: [6] 50 µM
not listed: [8]
inactive: all other assays above

C#CCC1=C(C)C(OC(=O)C2C(C=C(C)C)C2(C)C)CC1=O (stereo not drawn)
active: [6] 81.1 µM
inactive: all other assays above

CCc1cccc(C)c1N(C(=O)CCl)C(C)COC (stereo not drawn)
active: [6] 77.1 µM
inactive: all other assays above

CSc1nc(NC(C)C)nc(NC(C)C)n1
active: [6] 50 µM | [8] 50 µM
not listed: [2] | [10]
inactive: all other assays above

CCOP(=O)(OCC)Oc1cc(C)nc(C(C)C)n1
inactive: all assays above

CCOP(=S)(OCC)SCCSCC
inactive: all assays above

CON=C(C(=O)OC)c1ccccc1CON=C(C)c1cccc(C(F)(F)F)c1
inactive: all assays above

FC(F)C(F)(F)OCC(Cn1cncn1)c1ccc(Cl)cc1Cl (stereo not drawn)
inactive: [3] | [5] | [7] | [10]
active: [1] 53.6 µM | [2] 55 µM | [4] 32.3 µM | [6] 20.2 µM | [8] 35.6 µM | [9] 30.2 µM

C#CC(C)(C)NC(=O)c1cc(Cl)cc(Cl)c1
active: [2] 17.3 µM
not listed: [6] | [10]
inactive: all other assays above

CCCCN(CC)c1c([N+](=O)[O-])cc(C(F)(F)F)cc1[N+](=O)[O-]
inactive: all assays above
